Test results taken from PubChem BioAssay AID1704 (The Scripps Research Institute Molecular Screening Center, 2009).
This is one part of the list. Values without a mark were called inactive. Active and inactive are the calls of the source.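 The calls were made as follows: active = inhibition above the mean of stimulated solvent-only control wells plus 3 SD (cut at about 22% in these data); inactive = the rest.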

Assay: blockers of isoproterenol-driven CNG channel signal – cell-based, HEK293-CNG parental, membrane potential fluorescence, Y1 set, counter-screen for NPY-Y1 potentiator/agonist project (AID 1704);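 also: 0% = isoproterenol-stimulated DMSO wells and 100% = unstimulated DMSO wells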
Conditions: isoproterenol cAMP, at 3.6 µM, hits give high values

CCn1c2ccccc2c2cc(NC(=O)Nc3ccc([N+](=O)[O-])cc3C)ccc21
inhibition: 16.4%

N#Cc1ccc(C(=O)Nc2nc(-c3cccs3)c(C(=O)C(F)(F)F)s2)cc1
inhibition: -18.5%

CC1=C/C(=N\OS(=O)(=O)c2ccccc2)C=CC1=O
inhibition: 16.7%

O=C(Nc1ccc2c(c1)CCC2)c1cccc(S(=O)(=O)Nc2ccccc2Cl)c1
inhibition: 7.5%

O=C(Nc1ccccc1C(F)(F)F)c1cc(-c2ccc(O)cc2)on1
inhibition: -10.9%

COC(=O)c1ccc(NC(=O)CN(c2ccc(C)cc2)S(=O)(=O)c2c(C)n[nH]c2C)cc1
inhibition: 36.6% (active)

CN1C(=O)c2ccccc2C(C(=O)NCCCN2CCCC2)C1c1c[nH]c2ccccc12 (stereo unspecified)
inhibition: -0.85%

CC(=O)c1ccc(NC(=O)C2CC(=O)Nc3nc4ccccc4n32)cc1 (stereo unspecified)
inhibition: 32.8% (active)

O=[N+]([O-])c1cc(Cl)cc(/C=N/NC(=S)Nc2cc(S(=O)(=O)N3CCOCC3)ccc2Cl)c1O
inhibition: 66.5% (active)

COC(=O)c1sc(-c2ccc(C(C)(C)C)cc2)cc1NC(=O)/C=C/C(=O)O
inhibition: 24.5% (active)

Cc1cccc(OCC(O)CN2CCN(CCN3C(=O)c4cccc5cccc(c45)C3=O)CC2)c1C (stereo unspecified)
inhibition: 51.3% (active)

O=C(c1cccs1)N1CCN(C(=O)N2CCOCC2)CC1
inhibition: 1.33%

Cc1ccccc1NCC(=O)N/N=C\c1ccc([N+](=O)[O-])s1
inhibition: 33.8% (active)

O=C1/C(=C/c2coc3ccc(O)cc3c2=O)SC(=S)N1c1ccccc1
inhibition: 11.7%

COCCn1nnnc1C(c1ccccc1Cl)N1CCN(c2ccccc2OC)CC1 (stereo unspecified)
inhibition: -5.71%

CSc1nc(-c2ccco2)nn1C(=O)c1ccccc1Cl
inhibition: 12.3%
